# Results published in PubChem BioAssay (NCATS).
# Where “and” joins values, the source holds several entries; their conditions need not be identical. Equal values may be shown once. Inconclusive results are not listed. A call without a number means that no potency is given here. A number with no mark means an inactive call. Calls of active or inactive are those of the source. Calls follow the shape of the dose curve; as a rule, active = well fitted curve in the direction sought with a large enough effect; inconclusive = small, poorly fitted or top-dose-only effect, or another doubt; inactive = no such curve, though single readings can be large; an effect the other way counts as inactive or inconclusive.
# Columns and labels:
# [1] = Viability qHTS for spleen associated tyrosine kinase inhibitor (SYKi) drug resistant MV4-11 cells (AID 1963824); also: nearly all actives have a fitted effect of over 35% in size
# Procedure, shortened: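 SYK inhibitor-resistant MV4-11 AML cells, 500 per well, added to predispensed compounds and incubated 72 hr at 37 C, 5% CO2. Viability measured by CellTiter-Glo luminescence after 10 min at room temperature.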
# [2] = Quantitative highthroughput screen to assess conditional lethalithy of NOMO1 cells grown in RPMI1640 with untreated serum (RPMI+s) (AID 1963876); also: nearly all actives have a fitted effect of over 35% in size
# Procedure, shortened: (§1)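 Each medium arm—HPLM with 10% dialyzed FBS, or RPMI1640 with 5 mM glucose and 10% untreated or dialyzed FBS—was screened against an 11-point, 3-fold compound titration for 48 h at 37 °C, with CellTiter-Glo luminescence as endpoint.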
# [3] = Quantitative highthroughput screen to assess conditional lethalithy of NOMO1 cells grown in RPMI1640 with dialyzed fetal bovine serum (RPMI+ds) (AID 1963877); also: nearly all actives have a fitted effect of over 30% in size; as to Viability: series mostly up to about 46 µM
# Procedure, shortened: as §1
# [4] = Quantitative highthroughput screen to assess conditional lethalithy of NOMO1 cells grown in Human Plasma-Like Medium with dialyzed fetal bovine serum (HPLM+ds) (AID 1963878); also: nearly all actives have a fitted effect of over 35% in size
# Procedure, shortened: as §1
# [5] = Quantitative highthroughput screen to assess conditional lethalithy of P12 Ichikawa cells grown in Human Plasma-Like Medium with dialyzed fetal bovine serum (HPLM+ds) (AID 1963879); settings: Potency: viability; also: nearly all actives have a fitted effect of over 35% in size; as to Viability: series mostly up to about 46 µM
# Procedure, shortened: as §1
# [6] = Quantitative highthroughput screen to assess conditional lethalithy of P12 Ichikawa cells grown in RPMI1640 with dialyzed fetal bovine serum (RPMI+ds) (AID 1963880); settings: Potency: P12-Ichikawa viability; also: nearly all actives have a fitted effect of over 35% in size
# Procedure, shortened: as §1
# [7] = Quantitative highthroughput screen to assess conditional lethalithy of P12 Ichikawa cells grown in RPMI1640 with untreated serum (RPMI+s) (AID 1963881); settings: Potency: viability; also: nearly all actives have a fitted effect of over 35% in size; as to Viability: series mostly up to about 46 µM
# Procedure, shortened: as §1
# [8] = Quantitative highthroughput screen to assess conditional lethalithy of SEM cells grown in Human Plasma-Like Medium with dialyzed fetal bovine serum (HPLM+ds) (AID 1963882); also: nearly all actives have a fitted effect of over 35% in size; as to Viability: series mostly up to about 46 µM
# Procedure, shortened: as §1
# [9] = Cellular viability qHTS for adrenocortical cancer (ACC) cell line SW-13 (AID 1963989); settings: SW-13 ACC cells viability, CellTiter-Glo, 48 h; activity (max response): active compounds read low; also: nearly all actives have a fitted effect of over 65% in size;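 as to activity (max response): cells grown in serum-free medium with ITS supplement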
# Procedure, shortened: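 Here, serum-free SW-13 cultures were dosed up to 46 uM. Following 48 h, ATP-dependent luminescence (CellTiter-Glo) reported viable cells, and logistic modeling produced IC50 values.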
# [10] = Cellular viability qHTS for adrenocortical cancer (ACC) cell line NCI-H295R (AID 1963990); also: nearly all actives have a fitted effect of over 60% in size
# Procedure, shortened: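 Viability of NCI-H295R after 48 h of treatment (final up to 46 uM) measured through cellular ATP luminescence.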
# [11] = Quantitative highthroughput screen to assess conditional lethalithy of SEM cells grown in RPMI1640 with unreated serum (RPMI+s) (AID 1963883); also: nearly all actives have a fitted effect of over 35% in size
# Procedure, shortened: as §1
# [12] = Quantitative highthroughput screen to assess conditional lethalithy of SEM cells grown in RPMI1640 with dialyzed fetal bovine serum (RPMI+ds) (AID 1963884); also: nearly all actives have a fitted effect of over 35% in size; as to Viability: series mostly up to about 46 µM
# Procedure, shortened: as §1
# Potency is read from the fitted curve at half-maximal effect.
Compound,Potency [1],Potency [2],Potency [3],Potency [4],Potency [5],Potency [6],Potency [7],Potency [8],Potency [9],Potency [10],Potency [11],Potency [12],activity (max response) [9]
CN(C)c1ccc2nc3ccc(=[N+](C)C)cc-3sc2c1,372 nM (active) and 841 nM (active),8.33 µM (active),6.62 µM (active),8.33 µM (active),5.26 µM (active),7.43 µM (active),5.9 µM (active),9.35 µM (active),7.08 µM (active) and 4.11 µM (active),8.91 µM (active) and 8.2 µM (active),–,–,–
C[C@]12CC[C@H](O)CC1=CCC1C2CC[C@]2(C)C(n3cnc4ccccc43)=CCC12 (some centres not stated),7.42 µM (active),inactive,inactive,inactive,inactive,inactive,inactive,inactive,–,inactive,inactive,inactive,-10.3%
CNC1CCC(N(Cc2cccc(-c3ccncc3)c2)C(=O)c2sc3ccccc3c2Cl)CC1 (configuration not stated),5.8 µM (active) and 5.25 µM (active),3.32 µM (active),16.6 µM (active),1.48 µM (active),1.18 µM (active),1.66 µM (active),2.09 µM (active),1.32 µM (active),10 µM (active),–,0.372 µM (active),0.833 µM (active),–
COc1cc([C@@H]2c3cc4c(cc3[C@@H](O[C@@H]3O[C@@H]5CO[C@@H](C)O[C@@H]5[C@H](O)[C@@H]3O)[C@H]3COC(=O)[C@H]23)OCO4)cc(OC)c1O,0.525 µM (active),2.09 µM (active),2.35 µM (active),1.87 µM (active),0.935 µM (active),0.833 µM (active),0.662 µM (active),0.526 µM (active),11.2 µM (active),20 µM (active),0.132 µM (active),0.166 µM (active),–
CN(CCOc1ccc(CC2SC(=O)NC2=O)cc1)c1ccccn1 (configuration not stated),13.3 µM (active),inactive,inactive,inactive,inactive,inactive,inactive,inactive,–,inactive,inactive,inactive,-2.77% and -12.8%
O=C(Nc1cc(Cl)cc2c1[nH]c1cnccc12)c1cccnc1,3.55 µM (active),inactive,inactive,inactive,inactive,inactive,inactive,inactive,–,inactive,–,–,7.23%
Nc1ccn([C@@H]2O[C@H](CO)[C@@H](O)C2O)c(=O)n1 (some centres not stated),1.86 µM (active),inactive,inactive,1.18 µM (active),inactive,inactive,inactive,–,–,inactive,–,–,–
COc1ccc(Cc2ccc(NC(N)=O)cc2)cc1-c1cccc(Cl)c1,18.6 µM (active),inactive,inactive,inactive,inactive,inactive,inactive,inactive,–,28.2 µM (active),inactive,–,–
CCOC(=O)[C@H](CCc1ccccc1)N[C@H]1CS[C@H](c2cccs2)CN(CC(=O)O)C1=O,13.3 µM (active) and 5.9 µM (active),10.5 µM (active),13.2 µM (active),5.26 µM (active),8.33 µM (active),14.8 µM (active),9.35 µM (active),inactive,–,inactive,–,inactive,6.33% and 0.504%
C=CCc1cc(OC)c(O)c(C(=O)NCCO)c1,inactive,inactive,inactive,inactive,inactive,inactive,inactive,–,–,inactive,inactive,inactive,-2.94%
